Hit rate of the full screen: of about 290,000 compounds, about 2,300 (0.79%) were called active. Cut-off read from the data, not from the text of the source: active = inhibition above about 22%; inactive = the rest. The sample as a whole holds a higher share of actives than the screen did.

This assay can be described thus: IEC-6 cell viability reduction – luminescence, cytotoxicity control for KLF5 inhibitor project, primary screen (AID 1825).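 Note: 0% = plate median of test compound wells and 100% = cytotoxic reference compound wells.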 The following applies: IEC-6 cytotoxicity, at 5 µM, active compounds read high.
As a reminder, the inhibition is the drop in the measured response relative to a control, in per cent. On to `COc1cc(-n2c(=S)[nH]c3ccc(C)cc3c2=O)c(Cl)cc1Cl`, for which the inhibition was 27.3% (active).
The figure for `O=c1c2ccccc2nc(/C=C/c2ccco2)n1-c1ccccc1O` is -4.9% (inactive).
Take `CN(c1ccccc1)c1ccc([N+](=O)[O-])c2nonc12`: the inhibition is 13.2% (inactive).
For `CCOc1cccc(=NC2CCCCC2)c2c(C)[nH]c(C)c12` the value was -11.4% (inactive); for `CCOP(=S)(OCC)C(O)CCCCCn1c(=O)c(F)cn(C2CCCO2)c1=O` (stereo not given), -1.2% (inactive).
The figure for `Cc1cc2ccccn2c1C(C[N+](=O)[O-])c1c(F)cccc1Cl` (stereo not given) is 47.4% (active); for `COc1ccc(-c2nn(CCC#N)cc2C(=O)O)cc1` it is -8.6% (inactive).
For `COc1cccc(N2C(=O)NC(=O)/C(=C\c3ccc([N+](=O)[O-])s3)C2=O)c1` the value was -9.9% (inactive).
On to `CCc1nc2ccccc2c(=O)n1-c1cccc(OC)c1`, for which the inhibition was -0.6% (inactive).
For `COc1ccc(N2C(=O)/C(=C/c3ccco3)C(=O)NC2=S)cc1` the value was -11.8% (inactive); for `COc1cc(Cn2c(N)c(C(=O)NCc3ccco3)c3nc4ccccc4nc32)cc(OC)c1OC`, 7.4% (inactive); for `CCCCCCCCCCCCn1ccc(=N)cc1`, 78.8% (active).
For `COc1cc2nc(N3CCN(C(=O)[C@@H]4CCCO4)CC3)nc(N)c2cc1OC` the value was -0.7% (inactive); for `COc1ccc(C(=O)CC2C(=O)N(C)C(=O)N(C)C2=O)cc1`, 2% (inactive).
For `CC(=O)c1c(C)n(C(C)C)c2ccc(O)cc12` the value was 3.8% (inactive); for `CC1=CC(=Cc2sc3ccccc3[n+]2C)C=C(C)O1`, 25.9% (active); for `CC(=O)Nc1ccc(C(=O)C(Cc2ccccc2)N(C)C)cc1` (stereo not given), -0.8% (inactive).
As to `COc1ccc(-c2nn(CCC#N)cc2C(=O)Nc2ccc(C(C)=O)cc2)cc1`, the inhibition is -1.6% (inactive).
The figure for `CN(C)CC1Oc2ccccc2OC1(O)c1ccccc1` (stereo not given) is 10.6% (inactive); for `Cc1nc2ccccc2c(=O)n1-c1ccc(Cl)cc1Cl` it is -4.8% (inactive).

Source of the values: PubChem BioAssay AID1825 (The Scripps Research Institute Molecular Screening Center, 2009).
